Data as given in PubChem BioAssay (Tox21).
Results filed as inconclusive are left out. The source made the active and inactive calls. Unless noted, the call rests on the fitted dose curve; in most records, active means well fitted curve in the direction sought with a large enough effect in the repeat runs; inconclusive means weak or mixed curves; inactive means no such curve, though single readings can be large; an effect the other way counts as inactive or inconclusive.

How the values were obtained:
[1] = qHTS assay to identify small molecule agonists of H2AX (AID 1224845; active means well fitted activation curve with a large enough effect in the signal ratio in the repeat runs, not every such curve was filed as active; the % refers to the signal ratio)
Method in brief: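 Wild-type CHO-K1 cells plated overnight, then exposed 3 hr at 37C to compounds at 15 concentrations (0.76% DMSO). Lysed, then HTRF anti-pH2AX(S139)-cryptate/anti-H2AX-d2 detection after 24 hr at room temperature; emissions 665 and 620 nm.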

[2] = qHTS assay to identify small molecule antagonists of the estrogen related receptor (ERR) signaling pathway from Tox21 library (AID 1224848); further: nearly all actives have a fitted effect of over 50% in size
Method in brief: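 Cells: ERR line, 2,000/well; 6 h preincubation 37 C/5% CO2. Cpd in DMSO via pin tool; 18 h, 37 C. ONE-Glo, 30 min RT, luminescence.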

[3] = qHTS assay to identify small molecule agonists of the estrogen related receptor (ERR) signaling pathway from Tox21 library (AID 1224849; calls by dose curve; further: nearly all actives have a fitted effect of over 15% in size)
Method in brief: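 ERR reporter cells (NTP line) pre-incubated 6 hours at 37 C, then exposed to compounds for 18 hours at 37 C. ONE-Glo luciferase luminescence was read after 30 minutes at room temperature.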

[4] = qHTS RealTime-Glo MT Cell Viability Assay in HepG2 cells - 24 hour (AID 1224867); further: nearly all actives have a fitted effect of over 50% in size
Method in brief: (§1)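 Cell number in HepG2 cultures estimated from NanoLuc luminescence generated by metabolic reduction of a prosubstrate by living cells. The homogeneous, nonlytic format allowed repeated reads at 0, 8, 16, 24, 32 and 40 h of compound exposure.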

[5] = qHTS RealTime-Glo MT Cell Viability Assay in HEK293 cells - 32 hour (AID 1224868); further: top concentration of the series differs between compounds; nearly all actives have a fitted effect of over 50% in size
Method in brief: (§2)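 Homogeneous bioluminescent viability format in HEK293 cells (600 cells/well). Following 5 h at 37 C/5% CO2, 23 nL compound was pintooled; the signal was measured repeatedly during 40 h incubation.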

[6] = A CellTox Green Cytotoxicity Assay to monitor cytotoxicity in HEK293 cells - 0 hour (AID 1224869); further: nearly all actives have a fitted effect of over 50% in size
Method in brief: (§3)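 HEK293 cells, 600/well, were preincubated 5 hours and then exposed to compounds at 37 C for up to 40 hours. A cell-impermeant cyanine dye staining dead-cell DNA was read by fluorescence at 0, 8, 16, 24, 32 and 40 h time points.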

[7] = qHTS RealTime-Glo MT Cell Viability Assay in HepG2 cells - 40 hour (AID 1224870); further: nearly all actives have a fitted effect of over 50% in size
Method in brief: (§4)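 HepG2 cells mixed with RealTime-Glo MT reagents (NanoLuc plus cell-permeant prosubstrate) were seeded at 600 cells/well, incubated 5 h at 37 C/5% CO2, then pinned with compounds in DMSO; nonlytic luminescence tracked viability during 40 h treatment.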

[8] = A CellTox Green Cytotoxicity Assay to monitor cytotoxicity in HEK293 cells - 40 hour (AID 1224871); further: nearly all actives have a fitted effect of over 45% in size
Method in brief: as §3

[9] = qHTS RealTime-Glo MT Cell Viability Assay in HEK293 cells - 16 hour (AID 1224872)
Method in brief: as §2

[10] = qHTS RealTime-Glo MT Cell Viability Assay in HepG2 cells - 8 hour (AID 1224873); further: nearly all actives have a fitted effect of over 55% in size
Method in brief: as §4

[11] = qHTS RealTime-Glo MT Cell Viability Assay in HEK293 cells - 40 hour (AID 1224874); conditions: RealTime-Glo luminescence; max response: stronger effect = lower value; further: nearly all actives have a fitted effect of over 50% in size
Method in brief: (§5)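 600 cells/well were plated with the nonlytic NanoLuc/prosubstrate reagent, pre-incubated 5 h, then given 23 nL of compound in DMSO. Incubation at 37 C for 40 h, with luminescence from viable-cell-reduced substrate read repeatedly from 0 h.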

[12] = A CellTox Green Cytotoxicity Assay to monitor cytotoxicity in HEK293 cells - 24 hour (AID 1224875); further: series mostly up to about 77 µM; nearly all actives have a fitted effect of over 45% in size
Method in brief: as §3

[13] = A CellTox Green Cytotoxicity Assay to monitor cytotoxicity in HepG2 cells - 16 hour (AID 1224876); further: nearly all actives have a fitted effect of over 45% in size
Method in brief: (§6)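 HepG2 cells, 600/well, preincubated 5 h with CellTox Green dye, then exposed to Tox21 compounds in DMSO at 37 C for up to 40 h. Dead-cell DNA fluorescence read at the indicated time point.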

[14] = qHTS RealTime-Glo MT Cell Viability Assay in HepG2 cells - 32 hour (AID 1224877); further: nearly all actives have a fitted effect of over 55% in size
Method in brief: as §1

[15] = A CellTox Green Cytotoxicity Assay to monitor cytotoxicity in HepG2 cells - 24 hour (AID 1224878); further: nearly all actives have a fitted effect of over 45% in size
Method in brief: as §6

[16] = qHTS RealTime-Glo MT Cell Viability Assay in HEK293 cells - 0 hour (AID 1224880)
Method in brief: as §5

[17] = A CellTox Green Cytotoxicity Assay to monitor cytotoxicity in HEK293 cells - 32 hour (AID 1224881); further: nearly all actives have a fitted effect of over 40% in size
Method in brief: as §3

[18] = qHTS assay to identify small molecule agonists of the hypoxia (HIF-1) signaling pathway (AID 1224846; active means well fitted activation curve with a large enough effect in the signal ratio in the repeat runs, not every such curve was filed as active; the % refers to the signal ratio)
Method in brief: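 HRE-bla ME-180 beta-lactamase reporter cells in medium with 0.5% dialyzed FBS, pre-incubated 5 h then exposed to compounds 17 h at 37C, 5% CO2; reporter induction read with CCF4-AM FRET substrate.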

[19] = qHTS assay to identify small molecule agonists of H2AX - cell viability counter screen (AID 1224847; calls by dose curve; further: top concentration of the series differs between compounds; nearly all actives have a fitted effect of over 30% in size)
Method in brief: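 For this counter screen, overnight-attached CHO-K1 cells received test compounds (15 concentrations, 0.76% DMSO final); 3 hr later at 37C, CellTiter-Glo reagent was added and luminescence recorded after 30 min at room temperature.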

[20] = A CellTox Green Cytotoxicity Assay to monitor cytotoxicity in HepG2 cells - 40 hour (AID 1224879); further: nearly all actives have a fitted effect of over 40% in size
Method in brief: as §6
On the % scale 0 is the no-effect control and ±100 the full control effect.

Cc1ccnc(NS(=O)(=O)c2ccc(N)cc2)n1
inactive: Potency [1] | Potency [2] | outcome [3] | outcome [4] | Potency [5] | outcome [6] | Potency [7] | Potency [8] | Potency [9] | outcome [10] | max response [11] 6.66% | outcome [12] | outcome [13] | Potency [14] | outcome [15] | Potency [16] | outcome [17]

O=Cc1cccc(Br)c1
inactive: outcome [18] | outcome [19] | Potency [2] | outcome [3] | outcome [4] | Potency [5] | outcome [6] | Potency [7] | Potency [8] | Potency [9] | outcome [10] | max response [11] 4.64% | outcome [13] | Potency [14] | outcome [15] | Potency [20] | Potency [16] | outcome [17]

Cc1cccc(C)c1NC(=O)CC12CCCN1CCC2
inactive: outcome [18] | outcome [19] | Potency [2] | outcome [3] | outcome [4] | Potency [5] | outcome [6] | Potency [7] | Potency [8] | Potency [9] | outcome [10] | max response [11] 5.91% | outcome [12] | Potency [14] | Potency [16] | outcome [17]

CC(COc1ccccc1)NN (centres undefined)
inactive: outcome [18] | outcome [19] | Potency [2] | outcome [3] | outcome [4] | Potency [5] | outcome [6] | Potency [7] | Potency [8] | Potency [9] | outcome [10] | max response [11] 2.34% | outcome [12] | outcome [13] | Potency [14] | Potency [20] | Potency [16] | outcome [17]

C[N+]1(CC2COC(c3ccccc3)(c3ccccc3)O2)CCCCC1 (centres undefined)
inactive: activation [18] 0.207% [at 15.8 µM] | activity change, negative = cytotoxicity [19] -1.84% [at 31.6 µM] | activity, negative = inhibition [2] 4.63% [at 19 µM] | activity change, positive = activation [3] 2.6% [at 19 µM] | activity change, negative = cytotoxicity [4] -0.511% [at 15.8 µM] | activity change, negative = cytotoxic [5] -5.88% [at 15.8 µM] | cytotoxicity [6] -9.06% [at 15.8 µM] | cytotoxicity increase [8] -8.19% [at 15.8 µM] | activity change, negative = cytotoxicity [9] -1.95% [at 15.8 µM] | viability change, negative = cytotoxic [10] 1.12% [at 15.8 µM] | max response [11] -1.89% | activity change [12] -7.42% [at 15.8 µM] | cytotoxicity increase [13] -3.73% [at 15.8 µM] | activity change, negative = cytotoxic [14] -9% [at 15.8 µM] | cytotoxicity [15] -0.651% [at 15.8 µM] | cytotoxicity increase [20] -0.954% [at 15.8 µM] | activity change, negative = cytotoxicity [16] -4.13% [at 15.8 µM] | cytotoxicity increase [17] -8.36% [at 15.8 µM]

O=C(CO)[C@@H](O)[C@H](O)[C@H](O)CO
inactive: outcome [18] | outcome [19] | Potency [2] | outcome [3] | outcome [4] | Potency [5] | outcome [6] | Potency [7] | Potency [8] | Potency [9] | outcome [10] | max response [11] 1.94% | outcome [12] | outcome [13] | Potency [14] | outcome [15] | Potency [20] | Potency [16] | outcome [17]

O=C(O)c1cn(C2CC2)c2cc(N3CCNCC3)c(F)cc2c1=O
inactive: Potency [1] | outcome [19] | outcome [4] | outcome [6] | Potency [7] | Potency [8] | Potency [9] | outcome [10] | outcome [13] | Potency [14] | outcome [15] | Potency [16] | outcome [17]
